Potency and affinity values are given separately. Records with an inconclusive call do not appear. Values without a mark were called inactive. The rule behind the calls is not given here.
Assay: COV362 cell viability loss – plate reader, dry powder, SA12, cytotoxicity control for PAX8 inhibitor project, dose response (AID 743144)
Conditions: COV362 ovarian cancer cells; series mostly up to 35 µM; activity change, negative = cytotoxicity: at the top concentration

| Compound | activity change, negative = cytotoxicity |
| --- | --- |
| COCC(=O)N1[C@H](CO)[C@H](c2ccc(-c3cccnc3)cc2)[C@@H]1C#N | 2.03% |
| N#C[C@@H]1[C@H](c2ccc(C#CC3CCCCC3)cc2)[C@H](CO)N1S(=O)(=O)c1ccccc1 | -33.3% |
| C[C@@H]1CN([C@H](C)CO)C(=O)CCCn2cc(nn2)CO[C@H]1CN(C)C(=O)Nc1ccc(-c2cccs2)cc1 | -10% |
| O=C1/C(=C/c2cccc(Br)c2)SC(=S)N1CCC(=O)N(CCO)c1ccccc1 | -11.7% [at 50 µM] |
| C[C@H](CO)N1C[C@H](C)[C@@H](CN(C)S(=O)(=O)c2ccc(-c3ccccc3)cc2)OCc2cn(nn2)CCCC1=O | 8.14% |
| O=C(C[C@H]1CC[C@H]2[C@@H](COC[C@@H](O)CN2S(=O)(=O)c2cccc(Cl)c2)O1)Nc1ccc(-c2ccccc2)cc1 | -17.3% |
| N#C[C@H]1[C@@H](c2ccc(C3=CCCC3)cc2)[C@@H](CO)N1C(=O)NC1CCCCC1 | 9.28% |
| Cc1ccc(S(=O)(=O)CC(CN2CCCCC2)N2CCCCC2)cc1 (configuration not stated) | -29.5% [at 50 µM] |
| C[C@@H]1CN([C@@H](C)CO)S(=O)(=O)c2ccc(C#C[C@@H](C)O)cc2O[C@H]1CN(C)Cc1ccc(-c2ccccc2)cc1 | -24.5% |
| C[C@H](CO)N1C[C@H](C)[C@@H](CN(C)S(=O)(=O)c2ccc(Cl)cc2)OCCCC[C@H](C)Oc2ccc(NS(=O)(=O)c3ccccc3)cc2C1=O | -35.1% |
| CC(=O)N1CCOc2ccc(S(=O)(=O)N3CCN(c4cccc(C(F)(F)F)c4)CC3)cc21 | -15.3% [at 50 µM] |
| CC(C)(C)c1nnc(NC(=O)CCS(=O)(=O)c2ccccc2)s1 | -23.7% [at 50 µM] |
| O=C(CN1C(=O)c2ccccc2S1(=O)=O)c1ccccc1Cl | 6.01% [at 50 µM] |
| C[C@H](CO)N1C[C@H](C)[C@H](CN(C)C(=O)Nc2ccc(-c3cccs3)cc2)OCc2cnnn2CCCC1=O | 19.4% |
| N#C[C@@H]1[C@@H](c2ccc(C3=CCCCC3)cc2)[C@@H](CO)N1C(=O)NC1CCCCC1 | 5.18% |
| COc1cccc(C#Cc2ccc([C@@H]3[C@@H](C#N)N(C(=O)C4CCCC4)[C@@H]3CO)cc2)c1 | 1.78% |
| N#C[C@@H]1[C@@H](c2ccc(-c3ccccc3F)cc2)[C@@H](CO)N1C(=O)C1CCC1 | -4.33% |
| COc1ccccc1C#Cc1ccc([C@H]2[C@@H](CO)N(C(=O)C3CCCC3)[C@H]2C#N)cc1 | -0.208% |
| C[C@H](CO)N1C[C@H](C)[C@@H](CN(C)Cc2ccc(C(F)(F)F)cc2)Oc2ccc(NS(=O)(=O)c3ccc(Cl)cc3)cc2CC1=O | 3.8% [at 16 µM] |
| O=C1/C(=C/c2ccccc2)SC(=S)N1CC(=O)N1CCCCC1c1cccnc1 (configuration not stated) | 0.677% [at 50 µM] |
| COc1cccc(C#Cc2ccc([C@@H]3[C@@H](C#N)N(C(=O)C4CCCCC4)[C@@H]3CO)cc2)c1 | 4.28% |
| C[C@H]1CN([C@@H](C)CO)C(=O)Cc2cc(NC(=O)NC3CCCCC3)ccc2O[C@@H]1CN(C)Cc1ccc(-c2ccccc2)cc1 | 21.3% |

— PubChem BioAssay AID743144 (Broad Institute, 2013)
